From PubChem BioAssay come the findings set out here.

The nature of assay [1]: inhibitors of TNFa-induced NFkB p65 translocation, primary screen, imaging, HUVEC, MLSMR starter and 10KST1 sets (AID 438;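 active means inhibition above 20% together with a positive visual image hit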;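 further: compound added about 3h40 before a 20 min TNFalpha stimulation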;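 on inhibition: signal is the nuclear over cytoplasmic p65 intensity ratio per well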). The note with it: HUVEC TNFa-induced p65 nuclear translocation; cell count: measured here: nuclei count (cytotoxicity indicator), at 2.08 µM; inhibition: at 2 µM, stronger effect = higher value, 0% TNFa-plus-vehicle, 100% no-TNFa wells.
Assay [2] in a line: inhibitors of mutant huntingtin aggregation, primary screen, imaging, exon1htt(103Q)mCFP cells, high-content imaging (AID 483).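 Further: compound exposure lasted 3 days before fixation.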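 On nuclei count: percent of the per-plate median nuclei count of sample wells.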 As to conditions: exon1htt(103Q)mCFP cell line, aggregate imaging, at 2 µM; inhibition of aggregation: stronger effect = higher value; nuclei count: measured here: cell count, toxicity.
Assay [3] is described as follows: inhibitors of E-selectin induction by TNFa, primary screen, imaging, HUVEC, immunofluorescence, MLSMR starter and 10KST1 sets (AID 487;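 active means visually confirmed hit in the image check and inhibition above 20%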;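 on inhibition: signal is fraction of cell area covered by stained E-selectin grains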;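 on nuclei count: 100% = median nuclei count of all wells on the same plate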). As to conditions: HUVEC TNFalpha-induced E-selectin immunofluorescence imaging, at 2 µM; inhibition: stronger effect = higher value; nuclei count: measured here: cell number, toxicity.
For assay [4], the target named is Voltage-gated potassium channel subunit beta-2 (Rattus norvegicus) (UniProt P62483). Kind of assay: KvBeta enzyme negative modulators, primary screen, biochemical, NADPH fluorescence (AID 622;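 active means fluorescence slope higher than the sample average by over 3 SD, cut at about -0.22 in these data, passing the limit was not always enough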;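 further: slope of raw intensity against log time taken from 70 to 1610 s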). The note with it: recombinant KvBeta, 4-cyanobenzaldehyde reduction, at 10 µM, stronger effect = higher value.
Voltage-gated potassium channel subunit beta-2 (Rattus norvegicus), sequence (P62483 whole entry, looked up): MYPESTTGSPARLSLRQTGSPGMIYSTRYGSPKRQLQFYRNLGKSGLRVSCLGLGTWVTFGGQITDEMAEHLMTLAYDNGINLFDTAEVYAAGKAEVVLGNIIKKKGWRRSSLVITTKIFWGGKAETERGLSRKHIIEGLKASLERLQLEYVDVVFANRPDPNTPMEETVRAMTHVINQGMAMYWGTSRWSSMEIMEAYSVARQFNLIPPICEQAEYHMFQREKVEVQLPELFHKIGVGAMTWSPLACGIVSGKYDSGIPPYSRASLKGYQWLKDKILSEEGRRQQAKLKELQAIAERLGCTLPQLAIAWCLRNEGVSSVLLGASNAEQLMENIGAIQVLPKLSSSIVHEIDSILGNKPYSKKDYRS
For assay [5] the target is unchanged. The assay can be described thus: KvBeta positive modulators, primary screen, biochemical, NADPH fluorescence (AID 623;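 active means NADPH fluorescence slope more negative than the mean of all samples by about 3 SD, 99.7% confidence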;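 further: fluorescence intensity change per second fitted from 20 to 320 s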). The note with it: Recombinant KvBeta, NADPH fluorescence decrease slope, 10 min; at 10 µM; stronger effect = lower value.
Assay [6] has as its target Alpha-2C adrenergic receptor (Homo sapiens) (UniProt P18825). The assay can be described thus: modulators of alpha2C/GIRK thallium flux, primary screen, cell-based, HEK293 alpha2C/GIRK1/2 (AID 624;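 active means fluorescence slope after compound addition differing from the mean of all screened samples at 99.7% confidence, in either direction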;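 further: slope of fluorescence ratio to pre-addition baseline per second over 15 to 24 s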). As to conditions: thallium flux BTC fluorescence, at 10 µM, actives lie on both sides.
Assay [7] in a line: inhibitors of Sendai virus-induced IRF3 signaling, primary screen, TLR/RLR signaling modifier project, cell-based, Sendai virus stimulus, luciferase, 10K MLSCN set (AID 602276;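 active means inhibition at or above 50% at 10 µM; inactive means inhibition below 50%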;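 further: firefly luciferase from ISG56 promoter only with Renilla not read in this screen; 0% = Sendai virus plus DMSO and 100% = medium plus DMSO without virus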). As to conditions: HEK293 RL24 IRF3 luciferase reporter, at 10 µM, stronger effect = higher value.
Assay [8] in a line: inhibitors of poly I:C-induced TLR3 signaling, primary screen, cell-based, poly I:C stimulus, luciferase, 10K MLSCN set (AID 602277;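 active means inhibition of the reporter signal at or above 50%; inactive means inhibition below 50%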). The note with it: HEK293-TLR3 RL24 IRF3 luciferase reporter, at 10 µM, stronger effect = higher value.

The source made the active and inactive calls.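 How the source made its calls, unless noted: active means visual image review flags a hit and inhibition of aggregation exceeds 20%; inconclusive means visual hit but inhibition at or below 20%; inactive means no hit on visual image review.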

Alpha-2C adrenergic receptor (Homo sapiens), sequence (P18825 whole entry, looked up): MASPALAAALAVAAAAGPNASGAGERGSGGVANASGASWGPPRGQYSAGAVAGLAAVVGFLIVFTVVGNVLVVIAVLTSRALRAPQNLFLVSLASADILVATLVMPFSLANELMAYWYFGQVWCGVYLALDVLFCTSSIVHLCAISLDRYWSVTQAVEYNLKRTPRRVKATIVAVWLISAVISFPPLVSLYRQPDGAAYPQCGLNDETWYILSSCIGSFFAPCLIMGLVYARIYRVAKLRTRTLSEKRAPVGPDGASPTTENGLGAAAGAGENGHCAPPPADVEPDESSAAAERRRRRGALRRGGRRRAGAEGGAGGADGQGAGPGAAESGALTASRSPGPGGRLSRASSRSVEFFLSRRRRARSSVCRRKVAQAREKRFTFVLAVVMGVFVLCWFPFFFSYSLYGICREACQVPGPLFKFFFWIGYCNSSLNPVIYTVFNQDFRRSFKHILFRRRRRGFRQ

As to `COC1CCCCC1Nc1cccc(SC)c1` (stereo unspecified), the cell count in assay [1] was determined as 411. Besides, the inhibition in assay [1] was 0.6% (inactive); in assay [3], -65.5% (inactive); in assay [7], 12.1% (inactive); in assay [8], 19.8% (inactive). Moreover, in assay [2], the inhibition of aggregation was -6.7% (inactive). Also, the nuclei count turned out to be 90.9% in assay [2] and 120% in assay [3]. Further, in assay [4], the fluorescence slope is -0.414 (inactive). Moreover, the NADPH fluorescence slope in assay [5] is -2.4e-05 (inactive). The slope in assay [6] is 0.0037 (inactive).

Regarding `CCCn1c(N)c(C(=O)CSc2nnc(Cc3ccccc3)o2)c(=O)n(C)c1=O`, the cell count in assay [1] was 412. Besides, the inhibition in assay [1] is 1% (inactive); in assay [7], 9.61% (inactive); in assay [8], -3.84% (inactive). Also, the inhibition of aggregation in assay [2] is 4.7% (inactive). The nuclei count in assay [2] was determined as 99.8%; in assay [3], 150%. Also, in assay [4], the fluorescence slope is -0.556 (inactive). Also, the NADPH fluorescence slope in assay [5] is 0.00012 (inactive). In addition, the slope in assay [6] was 0.00683 (inactive).

Consider `Cc1cccc(N2CCN(C(=O)C3CCCN(S(=O)(=O)c4cnc[nH]4)C3)CC2C)c1` (stereo unspecified), for which the cell count in assay [1] stood at 387. Also, the inhibition in assay [1] is 1.7% (inactive); in assay [3], -11.9% (inactive); in assay [7], 6.53% (inactive); in assay [8], 17.4% (inactive). Moreover, the inhibition of aggregation in assay [2] was -14% (inactive). For the same molecule, the nuclei count in assay [2] worked out at 107%; in assay [3], 122%. The fluorescence slope in assay [4] is -0.438 (inactive). Besides, in assay [5], the NADPH fluorescence slope was 1.5e-05 (inactive). Moreover, the slope in assay [6] was 0.00647 (inactive).

Regarding `CNS(=O)(=O)c1cccc(C(=O)OCC(=O)c2cc(C)n(-c3ccc4c(c3)OCO4)c2C)c1`, the cell count in assay [1] was determined as 406. Moreover, the inhibition in assay [1] was 2.5% (inactive); in assay [7] it was -1.89% (inactive); in assay [8], 10.6% (inactive). In assay [2], the inhibition of aggregation was -7.6% (inactive). Besides, the nuclei count was determined as 97.3% in assay [2] and 156% in assay [3]. For the same molecule, the fluorescence slope in assay [4] was -0.436 (inactive). Further, the NADPH fluorescence slope in assay [5] is -4.7e-05 (inactive). In assay [6], the slope is 0.0143 (active).

For the molecule `COc1cccc(C(=O)OCn2nnc3ccccc3c2=O)c1OC`, the cell count in assay [1] is 750. Besides, the inhibition was -25% (inactive) in assay [1], -17.8% (inactive) in assay [3], 11.8% (inactive) in assay [7] and 28.8% (inactive) in assay [8]. Moreover, the inhibition of aggregation in assay [2] is 21% (inactive). Also, the nuclei count in assay [2] was determined as 99.5%; in assay [3], 103%. Further, the fluorescence slope in assay [4] is -0.441 (inactive). Further, the NADPH fluorescence slope in assay [5] is -2.9e-05 (inactive). Moreover, the slope in assay [6] is 0.00547 (inactive).

`Cc1ccc(Cn2nnc(C(=O)Nc3cccc(C)c3C)c2N)cc1`: the cell count in assay [1] was 457. The figures for the inhibition in assay [1], in assay [7] and in assay [8] were 9.4% (inactive), 6.59% (inactive) and 9.57% (inactive), respectively. For the same molecule, the inhibition of aggregation in assay [2] is 1.7% (inactive). The results for the nuclei count in assay [2] and in assay [3] were 95.1% and 150%, respectively. Besides, the fluorescence slope in assay [4] was -0.565 (inactive). Further, the NADPH fluorescence slope in assay [5] was 2.2e-07 (inactive). In addition, in assay [6], the slope was 0.00621 (inactive).

With `N#Cc1ccc(CSc2nnc(-c3cccs3)n2-c2ccccc2)cc1`, in assay [1], the cell count amounted to 369. Also, the inhibition is -6% (inactive) in assay [1], -50% (inactive) in assay [3], -0.725% (inactive) in assay [7] and 2.95% (inactive) in assay [8]. Besides, in assay [2], the inhibition of aggregation was -12.4% (inactive). Further, the nuclei count in assay [2] stood at 99.1%; in assay [3], 120%. In addition, the fluorescence slope in assay [4] is -0.5 (inactive). For the same molecule, the NADPH fluorescence slope in assay [5] is 9.2e-06 (inactive). In addition, in assay [6], the slope is 0.00461 (inactive).

In the case of `CN(c1ccccc1C(=O)N1CCN(c2cccc(Cl)c2)CC1)S(C)(=O)=O`, the cell count in assay [1] came out at 313. Also, the inhibition in assay [1] is -1.9% (inactive); in assay [3] it was 18.2% (inactive); in assay [7], 6.88% (inactive); in assay [8] it was 8.69% (inactive). In assay [2], the inhibition of aggregation is 3.7% (inactive). Moreover, the nuclei count in assay [2] was determined as 101%; in assay [3], 120%. Besides, in assay [4], the fluorescence slope is -0.432 (inactive). For the same molecule, the NADPH fluorescence slope in assay [5] was -2.5e-05 (inactive). Besides, in assay [6], the slope is 0.0047 (inactive).

Consider `Cn1c(=O)cc(OCC(=O)NCCCN2CCN(c3cccc(Cl)c3)CC2)c2ccccc21`, for which, in assay [1], the cell count came to 583. Moreover, the inhibition is 8% (inactive) in assay [1], -83.7% (inactive) in assay [3], 25% (inactive) in assay [7] and 31.3% (inactive) in assay [8]. Besides, in assay [2], the inhibition of aggregation is -42.4% (inactive). The nuclei count in assay [2] worked out at 98.2%; in assay [3] it was 128%. For the same molecule, in assay [4], the fluorescence slope is -0.514 (inactive). In assay [5], the NADPH fluorescence slope is -1.4e-05 (inactive). Also, the slope in assay [6] was 0.00636 (inactive).
